From PubChem BioAssay
This is a sample that favours compounds with a hit; in the whole collection about 3.5% have one here.
Pf apPOL block: Pf-apPOL inhibitors, biochemical, fluorescence | AID 1794808, 2022 | inhibition, % at 10 µM | actives 0.25% (n = 210,000) | Recombinant Pf-apPOL, molecular beacon fluorescence, 1.5 h
mHTT CaM bind: mutant huntingtin-calmodulin interaction inhibitors – biochemical, AlphaScreen, primary screen; actives 3.6% (n = 190,000); P42858; AlphaScreen His-mHTT/GST-CaM binding, luminescence; AID 1671202, 2021; inhibition, % at 15 µM;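 note: 0% = both proteins with DMSO and 100% = one protein alone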
* marks the source's active call; other numbers are inactive results; nt = not tested or not shown. Cut-off read from the data, not from the text of the source: active = inhibition above about 50%; inactive = the rest.

SMILES | Pf apPOL block | mHTT CaM bind
CC(NC(=O)c1cn2ccccc2n1)c1cccnc1 (stereo unspecified) | 0 | -3
Cc1ccc(NC(=O)C2CC(=O)N(CCc3c[nH]c4ccc(Cl)cc34)C2)cc1 (stereo unspecified) | 2 | 62*
O=C(CNCc1ccccc1)N1c2ccccc2Sc2ccc(Cl)cc21 | -1 | 97*
COc1ccc(-n2nc(C(=O)N3CCOCC3)c3ccccc3c2=O)cc1 | -3 | -5
COC(=O)c1ccc(NC(=O)C2CC(=O)N(CCc3c[nH]c4ccc(F)cc34)C2)cc1 (stereo unspecified) | 2 | 59*
CCN1CCC2(CC1)N=C(c1cc(Cl)ccc1O)CC(c1ccc(OC)cc1)N2 (stereo unspecified) | -3 | 100*
Cc1nc(-c2cccc(F)c2)sc1CCNC(=O)c1ccccc1[N+](=O)[O-] | -5 | -4
O=C(NCCc1c[nH]c2ccccc12)c1cc2n(n1)C(C(F)(F)F)CC(c1ccco1)N2 (stereo unspecified) | -2 | 62*
CN(C)C=Cc1ccnc(-c2cc(C=CN(C)C)ccn2)c1 | 66* | nt
CCN1c2cc(C)ccc2-n2cccc2C12CCN(C(=O)Nc1ccccc1C)CC2 | 2 | 28
O=C(Nc1ccc(Cl)c(C(F)(F)F)c1)C(NS(=O)(=O)c1cccs1)c1ccccc1 (stereo unspecified) | -8 | 100*
COc1ccccc1-c1nc(C2CCN(C(=O)c3ccc(C#N)cc3F)CC2)no1 | 2 | 4
CN(C)CCNC(=O)CN1C(=O)/C(=C/c2ccc(Cl)cc2)Sc2ccccc21 | 5 | 20
CN(C)c1ccc(NC(=O)CN2CCN(C3c4ccccc4-c4ccccc43)CC2)cc1 | -2 | 36
Brc1ccccc1-c1nn[nH]n1 | -23 | nt
Cc1cc(C)c2c(=O)n(C(=O)c3cccs3)sc2n1 | 100* | nt
CCCCC[C@@H](C)N1C[C@@H](COCc2ccccc2)Oc2cc(N3CCC[C@H]3C(N)=O)ccc2S1(=O)=O | -1 | 43
Nc1ccc(C23CC4CC(CC(C4)C2)C3)cc1 | -8 | 58*
O=C(Nc1ccc(Br)cc1)O[C@@H]1C[C@H]2C[C@@H]1[C@H]1CCCCN1C2 | -9 | 29
O=C1C2CC(Br)C(Br)CC2C(=O)N1c1cccc(C(F)(F)F)c1 (stereo unspecified) | -2 | -5
CC(C)=CC1C(CN)C1(C)C (stereo unspecified) | -5 | 96*
O=C(NC1CCCC1)C1(S(=O)(=O)c2ccc(Cl)cc2)CC1 | -8 | -6
O=C(NCC(c1ccco1)N1CCc2ccccc21)C1CCCCC1 (stereo unspecified) | -6 | 0
N#C/C(=C\c1c[nH]c2ccccc12)c1[nH]nc(N)c1C#N | 1 | 54*
CN(C)C1=NS(=O)(=O)c2ccccc21 | -2 | -2
SMILES | Pf apPOL block | mHTT CaM bind
COc1ccc(CCC(=O)NCC23CCCC2N(C)C(=O)CC3)cc1 (stereo unspecified) | -2 | -13
CN(Cc1ccccc1)c1cc2c(c3c1ccn3C)C1CCC2O1 (stereo unspecified) | -4 | 72*
Cc1sc2cc(C(=O)N3CCCCC3)[nH]c2c1CN1CCOCC1 | 4 | 31
CCOc1ccc(-c2cc(OCC)c3c(C)oc(C)c3c(=O)c2)cc1 | 1 | 45
Cc1ccc(NC(=O)c2ncn(-c3cccc(C)c3)n2)cc1 | -1 | -4
CCOc1ccccc1NC(=O)c1ccc(F)c(S(=O)(=O)N(C)Cc2ccccc2)c1 | -2 | -18
Clc1ccccc1CN1CCc2c([nH]c3ccccc23)C1 | -1 | 95*
O=C(Cn1nc2c(c1NC(=O)C1COc3ccccc3O1)CSC2)NCc1ccco1 (stereo unspecified) | 20 | 94*
CC(NC(=O)c1csc(-c2cccnc2)n1)c1ccccc1 (stereo unspecified) | -3 | 5
Cc1ccnc(NC(=O)CCc2nc(-c3ccccc3F)no2)c1 | -6 | -2
COCCc1noc(COC2CCCN(C(=O)c3cccs3)C2)n1 (stereo unspecified) | 0 | -14
COc1ccc(C(=O)C=Cc2ccc3c(c2)OCCO3)c(OCc2ccccc2)c1 | -22 | 16
COc1cc(C2Oc3ccc(Cl)cc3C3CC(c4ccco4)=NN32)cc(OC)c1OC (stereo unspecified) | -20 | 63*
CCOC(=O)CNc1ccc(I)cc1 | -5 | nt
CC1=NN(c2ccccc2)C(=O)/C1=C/c1cc(Cl)c(O)c(Cl)c1 | -9 | 64*
Cc1ccc(C)c(CN2C(=O)NC3(CCN(C(=O)Cc4ccccc4Cl)CC3)C2=O)c1 | 0 | 7
COC(=O)NCc1nnnn1-c1ccc(OC)cc1 | -3 | -5
COc1ccc(NC(=O)CSc2nccn2C)cc1 | 4 | -2
O=C(Nc1ccc(Cl)c(Cl)c1)c1ccc(F)c(S(=O)(=O)NCc2ccc(F)cc2)c1 | -7 | 0
CNC(=S)N1CCOCC1 | nt | -7
Cc1cc2c3c(c(Br)cc(S(=O)(=O)O)c3n1)C(=O)c1ccccc1-2 | 2 | 99*
O=C(Nc1nccs1)c1ccc(NC(=O)c2ccccc2-c2ccccc2C(=O)O)cc1 | -1 | 84*
C=CCNc1nc(-c2ccncc2)cs1 | -4 | -1
O=C(NCCCN1CCCC1)C1c2ccccc2CC(=O)N1Cc1ccccc1 (stereo unspecified) | -2 | 7
CN1OCC(S(=O)(=O)NCc2cccc(F)c2)C1c1cccc(C(F)(F)F)c1 (stereo unspecified) | -1 | -11
SMILES | Pf apPOL block | mHTT CaM bind
Cn1nc(C(=O)NCc2ccccc2)c2c1CCN(C(=O)c1ccc(Br)o1)C2 | -4 | 16
CC1(C)CC(=O)C2=C(C1)Nc1ccccc1NC2c1ccc(-c2ccc([N+](=O)[O-])cc2)o1 (stereo unspecified) | -1 | 73*
CCCOc1ccc(C(=O)Nc2ccccc2C)cc1 | 90* | -7
O=C(Cc1ccc(Cl)cc1)NCCOc1ccc(-c2cccs2)nn1 | -1 | -6
Cc1cccc(C2=N[C@@H](CC(C)C)CO2)c1 | -4 | -14
COc1cc(C=Nc2ccc(Nc3ccccc3)cc2)c([N+](=O)[O-])cc1OC | 0 | 96*
CCCn1cc2c3c(cccc31)CN(C(=O)Cc1ccc(OC)cc1)CC2 | -2 | 57*
Cc1cc(Cc2cc(C(C)(C)C)c(O)c(C(C)(C)C)c2)c(O)c(C(C)(C)C)c1 | nt | 9
O=C(CCN1CCN(C2c3ccccc3-c3ccccc32)CC1)Nc1ccccc1F | -2 | 15
CCN(CC)C(=O)CSC1=Nc2ccccc2C2=NC(Cc3ccccc3)C(=O)N12 (stereo unspecified) | -2 | 9
COc1ccc(Cl)cc1C(=O)Nc1ccc(F)cc1 | 1 | -8
COc1ccc(C2CC(c3ccc(C)cc3)Nc3ncnn32)c(OC)c1OC (stereo unspecified) | -6 | 24
CC(C)Oc1ccc(NC(=O)c2ccc([N+](=O)[O-])cc2Cl)cc1 | -9 | 10
CCS(=O)(=O)c1ccc(-c2nnc(NC(=O)C3CCCN(S(C)(=O)=O)C3)o2)cc1 (stereo unspecified) | -1 | -1
CCCC1c2ccc(C)n2CCN1C(=O)Nc1ccc(Cl)cc1 (stereo unspecified) | -4 | 51*
O=[N+]([O-])c1ccccc1C1Oc2ccccc2C2CC(c3cccs3)=NN21 (stereo unspecified) | -7 | 20
O=C(NN1C(=O)CCC1=O)c1ccccc1O | -3 | -3
O=C1C(=Cc2cccc(F)c2)Oc2cc(O)ccc21 | -3 | -5
O=[N+]([O-])c1ccc2nc(-c3ccccc3)[nH]c2c1 | 31 | 11
